Test results as given in PubChem BioAssay (Tox21).
“And” between values parts separate entries of the source, which are not always exact repeats. Equal entries are not always repeated. Records with an inconclusive call do not appear. The source made the active and inactive calls. Unless noted, calls come from the whole dose curve; as a rule, active = well fitted curve in the direction sought with a large enough effect in the repeat runs; inconclusive = weak or mixed curves; inactive = no such curve, though single readings can be large; an effect the other way counts as inactive or inconclusive.

What was measured:
[1] = qHTS assay to identify small molecule agonists of H2AX (AID 1224845; active = well fitted activation curve with a large enough effect in the signal ratio in the repeat runs, not every such curve was filed as active; the % refers to the signal ratio)
Summary of the method: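 Wild-type CHO-K1 cells plated overnight, then exposed 3 hr at 37C to compounds at 15 concentrations (0.76% DMSO). Lysed, then HTRF anti-pH2AX(S139)-cryptate/anti-H2AX-d2 detection after 24 hr at room temperature; emissions 665 and 620 nm.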

[2] = qHTS assay to identify small molecule agonists of the hypoxia (HIF-1) signaling pathway (AID 1224846; active = well fitted activation curve with a large enough effect in the signal ratio in the repeat runs, not every such curve was filed as active; the % refers to the signal ratio)
Summary of the method: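 HRE-bla ME-180 beta-lactamase reporter cells in medium with 0.5% dialyzed FBS, pre-incubated 5 h then exposed to compounds 17 h at 37C, 5% CO2; reporter induction read with CCF4-AM FRET substrate.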

[3] = qHTS assay to identify small molecule agonists of H2AX - cell viability counter screen (AID 1224847; calls by dose curve; note: top concentration of the series differs between compounds; nearly all actives have a fitted effect of over 30% in size)
Summary of the method: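 Compounds tested at 15 concentrations were incubated 3 hr at 37C with wild-type CHO-K1 cells; cellular ATP-based luminescence (CellTiter-Glo) indicated viability.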

[4] = qHTS RealTime-Glo MT Cell Viability Assay in HepG2 cells - 24 hour (AID 1224867); note: nearly all actives have a fitted effect of over 50% in size
Summary of the method: (§1)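 HepG2 cells (600/well) were dispensed with RealTime-Glo reagents, incubated 5 h at 37 °C, then treated with compounds in DMSO for up to 40 h. Nonlytic NanoLuc luminescence reflecting viable cells was read at each stated time point.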

[5] = qHTS RealTime-Glo MT Cell Viability Assay in HEK293 cells - 32 hour (AID 1224868); note: nearly all actives have a fitted effect of over 50% in size; note: potency is the fitted concentration of half-maximal effect; for activity change, negative = cytotoxic: top concentration of the series differs between compounds
Summary of the method: (§2)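 HEK293 cells seeded with NanoLuc/prosubstrate reagent, rested 5 h at 37 C, then dosed and kept at 37 C up to 40 h. Nonlytic real-time luminescence from viable cells read at 0, 8, 16, 24, 32 and 40 h.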

[6] = A CellTox Green Cytotoxicity Assay to monitor cytotoxicity in HEK293 cells - 0 hour (AID 1224869); note: nearly all actives have a fitted effect of over 50% in size
Summary of the method: (§3)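 HEK293 cells, 600/well, were preincubated 5 hours and then exposed to compounds at 37 C for up to 40 hours. A cell-impermeant cyanine dye staining dead-cell DNA was read by fluorescence at 0, 8, 16, 24, 32 and 40 h time points.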

[7] = qHTS RealTime-Glo MT Cell Viability Assay in HepG2 cells - 40 hour (AID 1224870); note: nearly all actives have a fitted effect of over 50% in size
Summary of the method: (§4)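 HepG2 cells mixed with RealTime-Glo MT reagents (NanoLuc plus cell-permeant prosubstrate) were seeded at 600 cells/well, incubated 5 h at 37 C/5% CO2, then pinned with compounds in DMSO; nonlytic luminescence tracked viability during 40 h treatment.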

[8] = A CellTox Green Cytotoxicity Assay to monitor cytotoxicity in HEK293 cells - 40 hour (AID 1224871); note: nearly all actives have a fitted effect of over 45% in size
Summary of the method: as §3

[9] = qHTS RealTime-Glo MT Cell Viability Assay in HEK293 cells - 16 hour (AID 1224872)
Summary of the method: as §2

[10] = A CellTox Green Cytotoxicity Assay to monitor cytotoxicity in HEK293 cells - 24 hour (AID 1224875); note: series mostly up to about 77 µM; nearly all actives have a fitted effect of over 45% in size
Summary of the method: as §3

[11] = A CellTox Green Cytotoxicity Assay to monitor cytotoxicity in HepG2 cells - 16 hour (AID 1224876); note: nearly all actives have a fitted effect of over 45% in size; note: potency is the fitted concentration of half-maximal effect
Summary of the method: (§5)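 HepG2 cells, 600/well, preincubated 5 h with CellTox Green dye, then exposed to Tox21 compounds in DMSO at 37 C for up to 40 h. Dead-cell DNA fluorescence read at the indicated time point.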

[12] = qHTS RealTime-Glo MT Cell Viability Assay in HepG2 cells - 32 hour (AID 1224877); note: nearly all actives have a fitted effect of over 55% in size
Summary of the method: as §1

[13] = A CellTox Green Cytotoxicity Assay to monitor cytotoxicity in HepG2 cells - 24 hour (AID 1224878); note: nearly all actives have a fitted effect of over 45% in size
Summary of the method: as §5

[14] = A CellTox Green Cytotoxicity Assay to monitor cytotoxicity in HepG2 cells - 40 hour (AID 1224879); note: nearly all actives have a fitted effect of over 40% in size
Summary of the method: as §5

[15] = qHTS RealTime-Glo MT Cell Viability Assay in HEK293 cells - 0 hour (AID 1224880)
Summary of the method: (§6)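 600 cells/well were plated with the nonlytic NanoLuc/prosubstrate reagent, pre-incubated 5 h, then given 23 nL of compound in DMSO. Incubation at 37 C for 40 h, with luminescence from viable-cell-reduced substrate read repeatedly from 0 h.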

[16] = A CellTox Green Cytotoxicity Assay to monitor cytotoxicity in HEK293 cells - 32 hour (AID 1224881); note: nearly all actives have a fitted effect of over 40% in size
Summary of the method: as §3

[17] = qHTS RealTime-Glo MT Cell Viability Assay in HepG2 cells - 8 hour (AID 1224873); note: nearly all actives have a fitted effect of over 55% in size
Summary of the method: as §4

[18] = qHTS RealTime-Glo MT Cell Viability Assay in HEK293 cells - 40 hour (AID 1224874); settings: RealTime-Glo luminescence; max response: active compounds read low; note: nearly all actives have a fitted effect of over 50% in size; note: potency is the fitted concentration of half-maximal effect
Summary of the method: as §6
% is set by controls: 0 for no effect and ±100 for the full control effect.

CC(C)OC(=O)Cc1ccccc1
inactive: Potency [1] | outcome [2] | Potency [3] | Potency [4] | Potency [5] | Potency [6] | Potency [7] | Potency [8] | Potency [9] | Potency [10] | Potency [11] | Potency [12] | Potency [13] | Potency [14] | outcome [15] | Potency [16]

CN(C)N
inactive: Potency [1] | outcome [2] | Potency [3] | Potency [4] | Potency [5] | Potency [6] | Potency [7] | Potency [9] | Potency [17] | max response [18] 6.16% | Potency [12] | outcome [15]
active: Potency [11] 54.9 µM

CCC1(CC)C(=O)NC(=O)NC1=O
inactive: Potency [1] | outcome [2] | Potency [3] | Potency [4] | Potency [5] | Potency [6] | Potency [7] | Potency [8] | Potency [9] | Potency [17] | max response [18] 0.988% | Potency [10] | Potency [11] | outcome [15] | Potency [16]

CC[N+]1(CCOC(=O)C(O)(c2ccccc2)c2ccccc2)CCCCC1
inactive: Potency [1] | outcome [2] | Potency [3] | Potency [4] | Potency [5] | Potency [7] | Potency [8] | Potency [9] | Potency [17] | max response [18] 4.06% | Potency [10] | Potency [11] | Potency [13] | Potency [14] | outcome [15] | Potency [16]

CCOP(=O)(SC(C)CC)N1CCSC1=O (stereo not given)
inactive: Potency [1] | outcome [2] | Potency [3] | Potency [4] | Potency [5] | Potency [6] | Potency [7] | Potency [8] | Potency [9] | Potency [17] | Potency [10] | Potency [11] | Potency [12] | Potency [13] | Potency [14] | outcome [15] | Potency [16]

CCCCCCCCCCCCN=C(N)N
active: Potency [5] 1.2 µM | Potency [18] 1.07 µM
inactive: activation (H2AX phosphorylation) [1] -1.39% [at 5.45 µM] | activation [2] 0.622% [at 2.67 µM] | activity change, negative = cytotoxicity [3] -0.757% [at 5.43 µM] | activity change, negative = cytotoxicity [4] -4.51% [at 2.72 µM] | cytotoxicity [6] 9.65% [at 2.72 µM] | activity change, negative = cytotoxic [7] 1.81% [at 2.72 µM] | cytotoxicity increase [8] 10.9% [at 2.72 µM] | viability change, negative = cytotoxic [17] -3.99% [at 2.72 µM] | activity change [10] 11.7% [at 2.72 µM, active compounds read high] | cytotoxicity increase [11] -5.75% [at 2.72 µM] | activity change, negative = cytotoxic [12] -5.5% [at 2.72 µM] | cytotoxicity [13] -6.79% [at 2.72 µM] | cytotoxicity increase [14] -4.41% [at 2.72 µM] | activity change, negative = cytotoxicity [15] 2.39% [at 2.72 µM] | cytotoxicity increase [16] 11.7% [at 2.72 µM]

O=C(O)C(Cl)(Cl)Br
inactive: Potency [1] | outcome [2] | Potency [3] | Potency [4] | Potency [5] | Potency [6] | Potency [7] | Potency [8] | Potency [9] | Potency [17] | max response [18] 0.585% | Potency [11] | Potency [12] | Potency [13] | Potency [14] | outcome [15] | Potency [16]

CCC1CCC(=O)O1 (stereo not given)
inactive: Potency [1] | outcome [2] | Potency [3] | Potency [4] | Potency [5] | Potency [6] | Potency [7] | Potency [8] | Potency [9] | max response [18] 8.21% | Potency [10] | Potency [11] | Potency [13] | Potency [14] | outcome [15] | Potency [16]

CN1CC[C@]23c4c5ccc(O)c4O[C@H]2[C@@H](O)CC[C@H]3[C@H]1C5
inactive: Potency [1] | outcome [2] | Potency [3] | Potency [4] | Potency [5] | Potency [6] | Potency [7] | Potency [8] | Potency [9] | Potency [17] | max response [18] -1.3% | Potency [10] | Potency [11] | Potency [13] | Potency [14] | outcome [15] | Potency [16]

Cc1nnc(-c2ccccc2)c(=O)n1N
inactive: Potency [1] | outcome [2] | Potency [3] | Potency [4] | Potency [5] | Potency [6] | Potency [7] | Potency [8] | Potency [9] | max response [18] -13.2% | Potency [10] | Potency [11] | Potency [13] | Potency [14] | outcome [15] | Potency [16]

CN[C@@H](C)[C@H](O)c1ccccc1
inactive: Potency [1] | outcome [2] | Potency [3] | Potency [4] | Potency [5] | Potency [7] | Potency [8] | Potency [9] | Potency [17] | max response [18] 1.2% | Potency [10] | Potency [11] | Potency [12] | Potency [13] | Potency [14] | outcome [15] | Potency [16]

C#CC(O)(C=CCl)CC (stereo not given)
inactive: Potency [1] | outcome [2] | Potency [3] | Potency [4] | Potency [5] | Potency [6] | Potency [7] | Potency [8] | Potency [9] | Potency [17] | max response [18] 10.1% | Potency [10] | Potency [11] | Potency [13] | Potency [14] | outcome [15] | Potency [16]

CC(C)CCON=O
inactive: Potency [1] | outcome [2] | Potency [3] | Potency [4] | Potency [5] | Potency [6] | Potency [7] | Potency [9] | Potency [17] | Potency [11] | Potency [12] | Potency [13] | Potency [14] | outcome [15]

CCOC(=O)C1OC1(C)c1ccccc1 (stereo not given)
inactive: Potency [1] | outcome [2] | Potency [3] | Potency [4] | Potency [5] | Potency [6] | Potency [7] | Potency [8] | Potency [9] | Potency [17] | max response [18] 0.105% and 2.55% | Potency [10] | Potency [11] | Potency [13] | Potency [14] | outcome [15] | Potency [16]

O=C(Cc1ccccc1)c1ccccc1
inactive: Potency [1] | outcome [2] | Potency [3] | Potency [4] | Potency [5] | Potency [7] | Potency [8] | Potency [9] | Potency [17] | max response [18] 4.41% | Potency [10] | Potency [11] | Potency [12] | Potency [13] | Potency [14] | outcome [15] | Potency [16]

NC(=S)c1c(Cl)cccc1Cl
inactive: Potency [1] | outcome [2] | Potency [3] | Potency [4] | Potency [5] | Potency [6] | Potency [7] | Potency [8] | Potency [9] | Potency [17] | Potency [10] | Potency [11] | Potency [12] | Potency [13] | Potency [14] | outcome [15] | Potency [16]

C[N+](C)(C)CC1CO1 (stereo not given)
inactive: Potency [1] | outcome [2] | Potency [3] | Potency [4] | Potency [6] | Potency [7] | Potency [8] | Potency [9] | Potency [17] | Potency [10] | Potency [11] | Potency [13] | Potency [14] | outcome [15] | Potency [16]

CCC(=O)O[C@@H]1C=C2CCC3C(CCC4(C)C3CC[C@@H]4OC(=O)CC)C2CC1 (stereo not given in full)
inactive: Potency [1] | outcome [2] | Potency [3] | Potency [4] | Potency [5] | Potency [7] | Potency [9] | Potency [17] | max response [18] -21.1% | Potency [10] | Potency [11] | Potency [12] | Potency [13] | Potency [14] | outcome [15]

CCSCc1ccccc1OC(=O)NC
inactive: Potency [1] | outcome [2] | Potency [4] | Potency [5] | Potency [6] | Potency [7] | Potency [8] | Potency [9] | max response [18] -1.43% | Potency [10] | Potency [11] | Potency [12] | Potency [13] | Potency [14] | outcome [15] | Potency [16]
